Compound activity from PubChem BioAssay.
SMN2 splice enh: qHTS Assay for Enhancers of SMN2 Splice Variant Expression | AID 1458, 2008 | Potency, µM (top dose mostly 46.1 µM), for inactives: at the top dose activity change, positive = activation, hits mostly activators | actives 2.8% (n = 210,000) | HEK293 SMN2-luciferase splicing reporter, luminescence, 30-36 h; further: % of control where 0% means no effect; nearly all actives have a fitted effect of over 55% in size
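HEK293 cells carry an SMN2 minigene-luciferase reporter in which exon 7 inclusion puts luciferase in frame. Cells were seeded at 2000 cells/well, attached for 10-12 hours, then exposed to compounds for 30-36 hours at 37C before ONE-Glo luminescence.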
NPC1 promoter act: qHTS Assay for NPC1 Promoter Activators. Huh7 NPC1 promoter luciferase reporter, 24 h. Potency, µM (doses to about 9.22 µM), inactives show at the highest dose activation, hits mostly activators. actives 2.4% (n = 320,000). AID 485313, 2010; further: % of control where 0% means no effect; nearly all actives have a fitted effect of over 60% in size
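Huh7 cells stably carrying NPC1 promoter–luciferase, plated in Opti-MEM with 10% FBS for 2 h, were exposed to compound in DMSO for 24 h at 37 °C; luciferase reagent was added for 10 min and luminescence read.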
FLuc counter: qHTS profiling assay for firefly luciferase inhibitor/activator using purifed enzyme and Km concentrations of substrates (counterscreen for miR-21 project). purified FLuc, Km substrates, luminescence inhibition. Potency, µM (top dose mostly 57.5 µM), for inactives: at the highest dose activity change, negative = inhibition, usual class: inhibitors. Luciferin 4-monooxygenase (Photinus pyralis), P08659. actives 6.9% (n = 360,000);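 further: plate controls were vehicle for no effect and reference inhibitor for full effect; nearly all actives have a fitted effect of over 55% in size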
Target sequence (P08659 whole entry, looked up): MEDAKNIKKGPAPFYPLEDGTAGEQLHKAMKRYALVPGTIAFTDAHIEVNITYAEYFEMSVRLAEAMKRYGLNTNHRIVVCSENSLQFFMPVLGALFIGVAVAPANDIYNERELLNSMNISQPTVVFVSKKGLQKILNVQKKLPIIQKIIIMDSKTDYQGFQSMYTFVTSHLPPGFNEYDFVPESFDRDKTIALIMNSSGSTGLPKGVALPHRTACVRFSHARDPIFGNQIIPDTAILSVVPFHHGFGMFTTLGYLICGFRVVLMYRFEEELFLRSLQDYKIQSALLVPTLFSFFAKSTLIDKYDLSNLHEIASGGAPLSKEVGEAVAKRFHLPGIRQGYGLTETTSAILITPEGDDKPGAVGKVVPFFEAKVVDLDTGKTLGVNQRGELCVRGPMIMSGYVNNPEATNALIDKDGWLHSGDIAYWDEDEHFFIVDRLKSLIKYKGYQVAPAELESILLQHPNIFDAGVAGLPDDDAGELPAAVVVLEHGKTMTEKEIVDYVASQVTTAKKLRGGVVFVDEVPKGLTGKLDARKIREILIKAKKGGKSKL
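Biochemical qHTS of compounds, final roughly 60 µM downward over six points, against 10 nM purified firefly luciferase using Km concentrations of substrates (10 uM D-luciferin, 10 uM ATP) in Tris acetate pH 7.5 buffer; luminescence output.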
ELG1 genotoxic: qHTS screen for small molecules that induce genotoxicity in human embryonic kidney (HEK293T) cells expressing luciferase-tagged ELG1; HEK293T ELG1-luciferase reporter, luminescence, 16 h; Potency, µM (doses to about 46 µM), without a hit: at the highest dose activity change, positive = activation, hits mostly activators; actives 1.3% (n = 330,000); AID 504466, 2011; further: % of control where 0% means no effect; nearly all actives have a fitted effect of over 60% in size
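Cells (2,000/well) expressing the ELG1-luciferase fusion are dosed by pin tool and kept 16 hr at 37 °C, 5% CO2. Signal comes from ONE-Glo luciferase reagent after 30 min at room temperature.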
Luc counter: Counterscreen for Luciferase (Kinase-Glo TM) Inhibition. actives 0.28% (n = 200,000). Potency, µM (titrated, usually from 38.3 µM), for inactives: top-dose activity change, negative = inhibition, usual class: inhibitors. Kinase-Glo luciferase, ATP luminescence, 8 min. Luciferin 4-monooxygenase (Photuris pensylvanica), Q27757. AID 1379, 2008; further: on the % scale 0 is the no-effect control and ±100 the full control effect; nearly all actives have a fitted effect of over 60% in size
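Recombinant Kinase-Glo luciferase, 10 uM ATP (linear range), luciferin; imidazole pH 7.2 / KCl / MgCl2 / Tween / BSA buffer; 8 min RT; luminescence.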
Rab9 prom act: qHTS Assay for Rab9 Promoter Activators. Huh7 Rab9 promoter-luciferase reporter, luminescence, 24 h. Potency, µM (titrated, usually from 9.22 µM), for inactives: at the highest dose activation, negative = inhibition, most hits filed as activators. actives 2.8% (n = 320,000). AID 485297, 2010; further: % of control where 0% means no effect; nearly all actives have a fitted effect of over 60% in size
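Steps: seed 1500 Huh7 Rab9-luc cells per well, rest 2 h at 37 °C; add compound in DMSO; incubate 24 h; add luciferase reagent, 10 min ambient; read luminescence.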
Active calls of the source: *; ! = not active in a repeat; [ ] = another dose, or the depositor's remark. Shown are actives, neighbours in structure and some others; about 7.4% of the full set was active somewhere. The call rests on the fitted dose curve; in most records, active means well fitted curve in the direction sought with a large enough effect; inconclusive means small, poorly fitted or top-dose-only effect, or another doubt; inactive means no such curve, though single readings can be large; an effect the other way counts as inactive or inconclusive. Potency means the concentration at half of the fitted maximal effect.

Screening CCOC(=O)N1CCN(C(=O)CNC(=O)c2nn(-c3ccc(OC)cc3OC)c(=O)c3ccccc23)CC1 returned NPC1 promoter act 15.0%, FLuc counter 3.79µM*, ELG1 genotoxic inconclusive and Rab9 prom act 18.8%.
Screening O=C(COC(=O)c1cc2ccccc2oc1=O)Nc1cccc(S(=O)(=O)N2CCCCCC2)c1 returned SMN2 splice enh 17.4%, NPC1 promoter act 2.1%, FLuc counter -18.9%, ELG1 genotoxic inconclusive, Luc counter 3.4% and Rab9 prom act 12.0%.
Screening C[C@@]12CC[C@@H]3[C@H](CCC4=CC(=O)CC[C@]43C)[C@@H]1CC[C@@H]2C(=O)COS(=O)(=O)c1ccc(Br)cc1 returned SMN2 splice enh -16.7%[9.22 µM] and Luc counter -0.9%[7.66 µM].
For Cc1cc(C)c(C#N)c(SCc2nnc(-c3ccccc3[N+](=O)[O-])o2)n1 the results were SMN2 splice enh 1.12µM*, NPC1 promoter act 1.41µM*, FLuc counter 21.3µM*, ELG1 genotoxic 2.59µM*, Luc counter -5.4% and Rab9 prom act 3.16µM*.
Screening Cc1[nH]c(C)c2c(=O)n(-c3ccccc3)ncc12 returned SMN2 splice enh -0.4%, NPC1 promoter act 17.6%, FLuc counter inconclusive, ELG1 genotoxic 20.6µM*, Luc counter -3.4% and Rab9 prom act inconclusive.
Screening COc1ccc(C(=O)OCC(=O)NC2CC2)cc1OC returned NPC1 promoter act -1.9%, FLuc counter 1.5%, ELG1 genotoxic -1.4% and Rab9 prom act -3.0%.
Cn1c(=O)n(C)c2cc(NS(=O)(=O)c3ccc(Br)cc3)c(NCc3ccccc3)cc21 was read as SMN2 splice enh 7.08µM* and FLuc counter inconclusive.
Screening Cc1ccccc1C(=O)N1CCC(C(=O)N2CCCc3ccccc32)CC1 returned NPC1 promoter act -2.0%, FLuc counter inconclusive, ELG1 genotoxic -0.5% and Rab9 prom act 2.8%.
For CCCCOC(=O)c1ccc(NC(=O)c2ccccc2OC)cc1 the results were SMN2 splice enh -44.2%, NPC1 promoter act -3.5%, FLuc counter inconclusive, ELG1 genotoxic -0.4%, Luc counter -7.3% and Rab9 prom act 0.8%.
Cc1c(C)n(CCc2ccccc2)c2ncnc(NN)c12 was read as NPC1 promoter act -26.2%, FLuc counter -14.8%, ELG1 genotoxic -3.0% and Rab9 prom act -14.5%.
`Cc1ccc(C(=O)O/N=C/c2ccc(N(C)C)cc2)cc1` gave NPC1 promoter act 1.3%, FLuc counter inconclusive, ELG1 genotoxic 13.4%, Luc counter 0.9% and Rab9 prom act 20.5%.
COC(=O)C(C)N1C(=O)S/C(=C\c2ccc(-c3ccc(C(=O)O)cc3C)o2)C1=O (stereo not drawn) was read as NPC1 promoter act 2.82µM*, FLuc counter 16.9µM*, ELG1 genotoxic inconclusive and Rab9 prom act 2.24µM*.
`O=C(COc1cccnc1[N+](=O)[O-])c1ccc(Cl)s1` gave NPC1 promoter act 4.4%, FLuc counter inconclusive, ELG1 genotoxic 0.2% and Rab9 prom act 9.2%.
Screening COc1cccc2oc(-c3ccc(O)cc3)cc(=O)c12 returned Luc counter -18.9%.
O=C(O)/C=C/c1cccc(NC(=O)Nc2ccc([N+](=O)[O-])cc2)c1 was read as NPC1 promoter act -5.3%, FLuc counter 7.57µM*, ELG1 genotoxic 0.2% and Rab9 prom act 4.5%.
Screening CC(=O)NS(=O)(=O)c1ccc(NC(=O)c2ccccn2)cc1 returned SMN2 splice enh 0.2%, NPC1 promoter act -6.0%, FLuc counter -3.9%, ELG1 genotoxic 0.2%, Luc counter -1.3% and Rab9 prom act -18.0%.
